# Results taken from PubChem BioAssay (NCATS).
# Calls of active or inactive are those of the source. Calls follow the shape of the dose curve; as a rule, active = well fitted curve in the direction sought with a large enough effect; inconclusive = small, poorly fitted or top-dose-only effect, or another doubt; inactive = no such curve, though single readings can be large or run the other way.
# Target: Hexokinase-4 (Homo sapiens) + Glucokinase regulatory protein (Homo sapiens) (UniProt P35557+Q14397)
# Sequence (P35557 whole entry, looked up): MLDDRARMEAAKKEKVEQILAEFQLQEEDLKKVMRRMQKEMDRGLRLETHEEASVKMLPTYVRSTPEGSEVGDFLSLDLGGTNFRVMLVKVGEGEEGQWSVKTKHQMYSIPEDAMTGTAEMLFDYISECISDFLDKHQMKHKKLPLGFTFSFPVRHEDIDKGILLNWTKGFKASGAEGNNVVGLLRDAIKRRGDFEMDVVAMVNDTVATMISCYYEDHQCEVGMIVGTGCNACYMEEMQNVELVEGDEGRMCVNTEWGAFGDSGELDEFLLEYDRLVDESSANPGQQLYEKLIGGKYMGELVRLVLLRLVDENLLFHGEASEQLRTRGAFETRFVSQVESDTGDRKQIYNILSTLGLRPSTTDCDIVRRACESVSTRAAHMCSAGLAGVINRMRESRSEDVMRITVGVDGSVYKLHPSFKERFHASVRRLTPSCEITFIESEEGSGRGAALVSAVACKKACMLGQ
# Sequence (Q14397 whole entry, looked up): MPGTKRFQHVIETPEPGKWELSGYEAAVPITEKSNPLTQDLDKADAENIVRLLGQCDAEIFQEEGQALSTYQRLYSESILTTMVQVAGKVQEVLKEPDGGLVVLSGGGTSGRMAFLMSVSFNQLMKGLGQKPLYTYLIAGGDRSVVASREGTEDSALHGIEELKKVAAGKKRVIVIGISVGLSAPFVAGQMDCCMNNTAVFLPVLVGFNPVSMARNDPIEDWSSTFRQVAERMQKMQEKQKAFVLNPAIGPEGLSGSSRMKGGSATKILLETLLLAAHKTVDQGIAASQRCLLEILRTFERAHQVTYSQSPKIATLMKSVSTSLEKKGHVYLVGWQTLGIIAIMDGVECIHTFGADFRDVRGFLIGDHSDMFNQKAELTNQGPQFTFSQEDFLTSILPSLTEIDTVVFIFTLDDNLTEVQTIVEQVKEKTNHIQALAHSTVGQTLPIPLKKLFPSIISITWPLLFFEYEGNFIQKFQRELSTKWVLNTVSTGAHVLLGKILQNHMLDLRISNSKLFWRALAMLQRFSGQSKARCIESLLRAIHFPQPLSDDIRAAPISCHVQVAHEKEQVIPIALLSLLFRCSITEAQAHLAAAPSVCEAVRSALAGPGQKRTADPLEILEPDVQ
# Experiment: qHTS assay for inhibitors of recombinant human GCK-GKRP interaction: ADP-Glo assay (AID 743206)
# Settings: ADP-Glo luminescence, 60 min, 0% = vehicle-only wells with enzyme present; series mostly up to 76.9 µM
# Source text: Glucokinase (GCK) is a glucose sensor in hepatocytes and pancreatic beta-cells. Hepatic GCK is regulated by glucokinase regulatory protein (GKRP), which is predominantly localized to the liver. GKRP binds to GCK inhibiting its activity in the fasting state while in the presence of glucose the GKRP is displaced. There is an additional layer of regulation by fructose 1-phosphate and fructose 6-phosphate, which inhibit and enhance the GCK-GKRP interaction, respectively. GCK plays a role in glucose homeostasis and there is an interest in the development of strategies to activate GCK to lower blood glucose levels in type 2 diabetes. To date the majority of effort has focused on direct activation of GCK and the assays developed herein look to activate GCK by inhibiting its binding to GKRP. A compound that inhibits the interaction of GCK with GKRP could be important for the treatment of diabetes and can also be used as a tool compound to further elucidate GCK-GKRP biology. To that end, we have developed a sensitive HTS biochemical assay where in GCK activity is coupled to luciferase to interrogate the GCK-GKRP interaction. This assay was screened against a small compound library to look for modulators of activity.
# 2 uL of 15 nM GST-GCK and 15 nM FLAG-GKRP proteins with 2 uM S6P (columns 1-2, 4-48; Millipore, Billerica, MA) are dispensed into Greiner, white solid-bottom 1536-well assay plates; columns 3 receive buffer without GCK as a control for maximum inhibition. Compounds (23 nL) are then transferred via Kalypsys pin tool equipped with 1536-pin array (10 nL slotted pins, V&P Scientific, San Diego, CA). The library compounds are in columns 5-48 and columns 1-4 serve as controls with DMSO in columns 1 and 3 and 26 mM 1:1.5 fold serial of gluckokinase activator (GKA-EMD) in column 2 and 26 mM of the glucokinase activator (GKA-EMD) in column 4. Following addition of compound, 1 uL of ATP […] is added, and the plate is incubated for 60 minutes at room temperature. The amount of ADP is then quantified by the ADP-Glo Kit (Promega, Madison, WI). First, 2 uL of the first kit reagent is added, and the reaction is incubated for 45 minutes; then, 4 uL of the second kit reagent are added and the reaction is incubated for 30 minutes at which time the luminescence is read on a Viewlux plate reader (Perkin-Elmer, Waltham, MA). The final concentration of reagents in the reaction are 0.4 mM ATP, 25 mM Hepes pH 7.6, 25 mM KCl, 2 mM MgCl2, 1 mM DTT, 0.025% BSA, 0.01% Tween 20, 5 mM glucose. Data are normalized to DMSO-treated control columns with (maximum signal) and without (minimum signal) enzyme.
row,SMILES,outcome
1,CC(=O)O[C@]1(C(C)=O)CC[C@H]2[C@@H]3C=C(Cl)C4=CC(=O)[C@@H]5C[C@@H]5[C@]4(C)[C@H]3CC[C@@]21C,inactive
2,O=c1c(-c2ccc(O)cc2)coc2cc(O)ccc12,inactive
3,O=C(NCCN1CCOCC1)c1ccc(Cl)cc1,inactive
4,CCN(CC)CCOC(=O)c1ccc(N)cc1,inactive
5,CCN(CC)CCNC(=O)c1ccc(N)cc1,inactive
6,C[N+](C)(C)CCCCCC[N+](C)(C)C,inactive
7,CC/C(=C(\c1ccccc1)c1ccc(OCCN(C)C)cc1)c1ccccc1,inactive
8,COc1ccc(Cc2nccc3cc(OC)c(OC)cc23)cc1OC,inactive
9,CC(=O)N[C@@H](CS)C(=O)O,inactive
10,Clc1ccc(Cn2c(CN3CCCC3)nc3ccccc32)cc1,inactive
11,NC(N)=Nc1nc(CSCC/C(N)=N/S(N)(=O)=O)cs1,inactive
12,CCCNC(=O)NS(=O)(=O)c1ccc(Cl)cc1,inactive
13,CCN(CC)C(=O)c1ccc(O)c(OC)c1,inactive
14,CCCCCN(C)CCC(O)(P(=O)(O)O)P(=O)(O)O,inactive
15,COC(=O)[C@@H]1[C@H]2C[C@H]3c4[nH]c5ccccc5c4CCN3C[C@@H]2CC[C@@H]1O,inactive
16,CC(=O)CCCCn1c(=O)c2c(ncn2C)n(C)c1=O,inactive

row,SMILES,outcome
1,CC1(C)CCC2=C(O1)c1ccccc1C(=O)C2=O,inactive
2,O=c1cc(-c2ccc(O)cc2)oc2cc(O)cc(O)c12,inactive
3,O=C1NCC2(CCN(CCc3ccccc3)CC2)O1,inactive
4,Cc1cccc(C)c1OCC(C)N (stereo unspecified),inactive
5,CC(=O)c1ccc(S(=O)(=O)NC(=O)NC2CCCCC2)cc1,inactive
6,CCCCC1C(=O)N(c2ccccc2)N(c2ccccc2)C1=O,inactive
7,CC1=C(/C=C/C(C)=C/C=C/C(C)=C/C(=O)Nc2ccc(O)cc2)C(C)(C)CCC1,inactive
8,CCN1CCC[C@H]1CNC(=O)c1cc(S(N)(=O)=O)ccc1OC,inactive
9,COc1cccc(-c2cc(=O)c3ccccc3o2)c1N,inactive
10,O=C1NC(=O)C(c2ccccc2)(c2ccccc2)N1,inactive
11,Clc1ccc(C(c2ccc(Cl)cc2)n2cc[n+](CC(OCc3ccc(Cl)cc3Cl)c3ccc(Cl)cc3Cl)c2)cc1 (stereo unspecified),inactive
12,CC(C)OC(=O)C(C)(C)Oc1ccc(C(=O)c2ccc(Cl)cc2)cc1,inactive
13,NCCS,inactive
14,COc1ccccc1N1CCN(CCCNc2cc(=O)n(C)c(=O)n2C)CC1,inactive
15,CN(C)CCC(c1ccccc1)c1ccccn1 (stereo unspecified),inactive
